HTT ATP protect: cytoprotection in Huntington HTT-Q103 PC12 cell model | Potency, µM (top dose mostly 56.4 µM), inactives show cytoprotection (ATP increase), usual class: activators | AID 1471 | 0.14% of 230,000 active | PC12 HTT-Q103 induced, cytoprotection, ATP luminescence, 40 h; active means well fitted curve in the direction sought with a large enough effect; inconclusive means small, poorly fitted or top-dose-only effect, or another doubt; inactive means no such curve, though single readings can be large; an effect the other way counts as inactive or inconclusive; further: potency means the concentration at half of the fitted maximal effect; % of control where 0% means no effect; nearly all actives have a fitted effect of over 45% in size
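Compounds were screened for protection of PC12 cells against cell death after tebufenozide induction (100 nM final) of mutant Huntingtin exon 1 (Q103) fused to GFP.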
CBFb-RUNX1 inh: blocks binding between human CBF-beta and RUNX1; AlphaScreen CBFb-His/RUNX1-biotin binding, biochemical; Potency, µM (doses to about 59.8 µM), without a hit: at the top dose activity, negative = inhibition, usual class: inhibitors; Q01196+Q13951; 230,000 tested, under 10 active; AID 1477; active means well fitted curve in the direction sought with a large enough effect; inconclusive means small, poorly fitted or top-dose-only effect, or another doubt; inactive means no such curve, though single readings can be large; an effect the other way counts as inactive or inconclusive; further: % of control where 0% means no effect
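CBFb-His/RUNX1-biotin, 30 nM each, preincubated 20 min RT; compound 15 min RT; Ni + streptavidin beads 50 ng each, 90 min RT; AlphaScreen read.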
KDM4E inh: inhibitors of human JMJD2E histone demethylase | B2RXH2 | JMJD2E catalytic domain, FDH-coupled NADH fluorescence (FDH is formaldehyde dehydrogenase) | Potency, µM (titrated, usually from 57.1 µM), inactives show at the highest dose activity change, negative = inhibition, actives largely listed as inhibitors | 1.6% of 230,000 active;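 further: potency means the concentration at half of the fitted maximal effect; 0% = wells with enzyme and -100% = buffer wells without enzyme; nearly all actives have a fitted effect of over 50% in size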
Target sequence (B2RXH2 1-337 limits assumed): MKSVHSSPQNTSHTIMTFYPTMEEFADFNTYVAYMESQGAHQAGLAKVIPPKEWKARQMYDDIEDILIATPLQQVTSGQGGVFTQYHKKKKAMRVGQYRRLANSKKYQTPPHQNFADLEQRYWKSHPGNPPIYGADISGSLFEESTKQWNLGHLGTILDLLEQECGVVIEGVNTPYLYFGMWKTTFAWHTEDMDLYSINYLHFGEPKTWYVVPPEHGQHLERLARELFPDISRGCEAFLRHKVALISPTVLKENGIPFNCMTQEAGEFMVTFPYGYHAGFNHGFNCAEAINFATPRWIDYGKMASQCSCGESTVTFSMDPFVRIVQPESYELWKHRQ
HPGD block: HPGD (human) dehydrogenase inhibition; P15428; purified HPGD, NADH fluorescence kinetic, PGE2 substrate; Potency, µM, for the others: at the highest dose activity change, negative = inhibition, usual class: inhibitors; 4.3% of 150,000 active; AID 894; further: potency means the concentration at half of the fitted maximal effect; on the % scale 0 is the no-effect control and ±100 the full control effect
Target sequence (P15428 whole entry, looked up): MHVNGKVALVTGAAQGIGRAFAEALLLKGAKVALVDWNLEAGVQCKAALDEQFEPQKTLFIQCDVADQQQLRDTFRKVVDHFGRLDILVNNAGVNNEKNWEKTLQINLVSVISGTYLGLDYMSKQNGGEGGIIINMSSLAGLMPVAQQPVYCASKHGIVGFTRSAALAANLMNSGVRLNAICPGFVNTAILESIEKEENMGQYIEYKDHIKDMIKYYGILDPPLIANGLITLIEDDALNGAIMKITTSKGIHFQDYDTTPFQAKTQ
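NADH formation kinetics: reaction with 30 uM PGE2 and 1 mM NAD+ (final), 20 nM enzyme, Tris-HCl pH 8 with Tween 20, after 15 min compound preincubation at room temperature. Fluorescence change, last versus first of five reads.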
ALDH1A1 inh: ALDH1A1 (human) enzyme inhibition; P00352; Purified ALDH1A1, NADH fluorescence, propionaldehyde substrate; Potency, µM (top dose mostly 75.3 µM), for inactives: at the top dose activity, negative = inhibition, usual class: inhibitors; 7.3% of 220,000 active; AID 1030;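 further: potency means the concentration at half of the fitted maximal effect; plate controls were no enzyme wells and a reference inhibitor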
HTT aggregate: mutant huntingtin aggregation inhibition; 1.1% of 220,000 active; Potency, µM (doses to about 46.1 µM), for the others: at the top dose activity change, negative = inhibition, hits mostly inhibitors; PC12 HttQ103-GFP aggregates, Acumen cytometry, 40 h; active means well fitted curve in the direction sought with a large enough effect; inconclusive means small, poorly fitted or top-dose-only effect, or another doubt; inactive means no such curve, though single readings can be large; an effect the other way counts as inactive or inconclusive; further: potency means the concentration at half of the fitted maximal effect; on the % scale 0 is the no-effect control and ±100 the full control effect; nearly all actives have a fitted effect of over 60% in size
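PC12/HTTQ103-GFP, ecdysone-inducible; teb 100 nM; cpd qHTS titration; GFP aggregates read on laser cytometer, Ex 488/Em 500-530 nm.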
The depositor's hits bear a star; ! = not confirmed by another sample; [ ] = remark or other dose. This is a sample that favours compounds with a hit; in the whole collection about 9.8% have one here. Unless noted, the call rests on the fitted dose curve; in most records, active means well fitted inhibition curve with a large enough effect (not every such curve was filed as active); inconclusive means small, poorly fitted or top-dose-only effect, or another doubt; inactive means no such curve, though single readings can be large or run the other way.

CC1(OC(=O)CCc2ccccc2)C(=O)C=C2C=C(c3ccc(C#N)cc3)N(C3CCCC3)C=C2C1=O (configuration not stated) was read as HTT ATP protect 15%[10 µM], CBFb-RUNX1 inh 13%[13.1 µM], KDM4E inh 20µM*, HPGD block -3%, ALDH1A1 inh -6%[13.5 µM] and HTT aggregate 7%[9.22 µM].
Screening Cc1nnc(N/N=C/c2ccco2)n1N returned HTT ATP protect -102%, CBFb-RUNX1 inh -9%, KDM4E inh 28µM*, ALDH1A1 inh 8% and HTT aggregate -20%.
For O=C(O)c1ccc(N=C2SCC(=O)N2Cc2ccccc2)cc1 the results were HTT ATP protect 0%[10 µM], CBFb-RUNX1 inh 4%, KDM4E inh 15%, ALDH1A1 inh 13µM* and HTT aggregate 5%[9.22 µM].
For CCOC(=O)c1c(NC(=O)CC2SC(N)=NC2=O)sc(C)c1C (configuration not stated) the results were HTT ATP protect -34%[10 µM], CBFb-RUNX1 inh 2%, KDM4E inh 1%, ALDH1A1 inh 0% and HTT aggregate 23%[9.22 µM].
For CCC(=O)c1ccccc1OCCCN1C(=O)NC(C)(C)C1=O the results were HTT ATP protect 15%, CBFb-RUNX1 inh 2%, KDM4E inh 7%, HPGD block -11%, ALDH1A1 inh 10µM* and HTT aggregate -6%.
Screening CC(C)c1onc(C(=O)NC(C)c2ccccc2)c1[N+](=O)[O-] (configuration not stated) returned HTT ATP protect -41%, CBFb-RUNX1 inh -8%, KDM4E inh -7%, ALDH1A1 inh inconclusive and HTT aggregate 4.5µM*.
For CCC(C)C(NC(=O)c1ccccc1NC(=O)c1ccco1)C(=O)NNC(=O)c1ccncc1 (configuration not stated) the results were HTT ATP protect 11%[10 µM], CBFb-RUNX1 inh 11%, KDM4E inh -9% and HTT aggregate 23%[9.22 µM].
`OC1C=C2CCN3Cc4cc5c(cc4C(C1O)C23)OCO5` (configuration not stated) gave HTT ATP protect -33%, CBFb-RUNX1 inh 6%, KDM4E inh 25µM*, HPGD block -22% and ALDH1A1 inh 0%.
`O=C(/C=C/c1ccco1)NCC1OCCc2ccccc21` (configuration not stated) gave HTT ATP protect 35%[10 µM], CBFb-RUNX1 inh inconclusive, KDM4E inh inconclusive and HTT aggregate 17%[9.22 µM].
For CN1C(=O)S/C(=C\c2ccc(-n3cncn3)cc2)C1=O the results were HTT ATP protect 8%[10 µM], CBFb-RUNX1 inh 10%, KDM4E inh -15%, ALDH1A1 inh -1% and HTT aggregate -9%[9.22 µM].
For CC1Cc2ccccc2N1C(=O)CSc1nnc2sc3ccccc3n12 (configuration not stated) the results were HTT ATP protect -19%, CBFb-RUNX1 inh 6%, KDM4E inh 2%, HPGD block -4%, ALDH1A1 inh 14µM* and HTT aggregate 7%.
For CCCn1cnc2c1c(=O)n(CCCCC(C)=O)c(=O)n2C the results were HTT ATP protect -10%, CBFb-RUNX1 inh 11%, KDM4E inh 5%, HPGD block -1%, ALDH1A1 inh -15% and HTT aggregate 9%.
CCOc1ccc(S(=O)(=O)NN=C2CCN(C(C)=O)CC2)cc1 was read as HTT ATP protect -14%, CBFb-RUNX1 inh 5%, KDM4E inh -4%, ALDH1A1 inh 7.9µM* and HTT aggregate -6%.
For COC(=O)c1ccc(NC(=S)NNC(=O)CC(C)C)cc1 the results were HTT ATP protect 13%[10 µM], CBFb-RUNX1 inh 6%, KDM4E inh -1%, HPGD block 28µM*, ALDH1A1 inh 0% and HTT aggregate -4%.
OCC1(CCOc2ccccc2)CCN(CCCn2cccn2)CC1 was read as HTT ATP protect -41%, CBFb-RUNX1 inh -2%, KDM4E inh 0%, ALDH1A1 inh 18% and HTT aggregate -13%.
For COc1cccc(-c2nccc(NCc3cccnc3)n2)c1 the results were HTT ATP protect -60% and ALDH1A1 inh inconclusive.
`Cc1ccc(O)c(C2=NNC(c3ccc(Cl)cc3)C2)c1` (configuration not stated) gave HTT ATP protect 18%[10 µM], CBFb-RUNX1 inh -10%, KDM4E inh inconclusive and HTT aggregate 1%[9.22 µM].
Screening CC(C)Cc1cc(C(=O)N2CCC(N3CCC(C(=O)N4CCOCC4)CC3)CC2)n[nH]1 returned HTT ATP protect -8%[10 µM], CBFb-RUNX1 inh 1%, KDM4E inh 5%, ALDH1A1 inh -4% and HTT aggregate -18%[9.22 µM].
Screening CCOc1ccc(C2=Cc3cc(OC)c(OC)cc3C(=C(Cl)Cl)O2)cc1 returned HTT ATP protect -6%, CBFb-RUNX1 inh -6%, KDM4E inh 8%, HPGD block -13%, ALDH1A1 inh inconclusive and HTT aggregate 32%.
`O=C(CSc1nnnn1C1CCCC1)N1CCCc2ccccc21` gave HTT ATP protect 19%, CBFb-RUNX1 inh 3%, KDM4E inh 10%, HPGD block -13%, ALDH1A1 inh 10µM* and HTT aggregate -20%.
Screening O=C(CCS(=O)(=O)c1cccc2nsnc12)N1CC(=O)N(CCc2ccccc2)C(=O)C1 returned HTT ATP protect 9%[10 µM], CBFb-RUNX1 inh 3%, KDM4E inh -1%, HPGD block -22%, ALDH1A1 inh 22µM* and HTT aggregate -15%.
Screening Cc1ccc2nc(SCC(=O)N3CCN(C(=O)c4ccco4)CC3)[nH]c2c1 returned HTT ATP protect -15%[1.9 µM], CBFb-RUNX1 inh 0%, KDM4E inh -6%, HPGD block -3%, ALDH1A1 inh inconclusive and HTT aggregate 1%.
For CSc1nc(-c2ccco2)nn1C(=O)c1ccc(C)cc1 the results were HTT ATP protect -16%, CBFb-RUNX1 inh 3%, KDM4E inh 7%, HPGD block inconclusive, ALDH1A1 inh -7% and HTT aggregate 0%.
COc1ccc(CNc2ncnc3cc(Cl)ccc23)cc1 was read as HTT ATP protect -24%, CBFb-RUNX1 inh 12%, KDM4E inh -1%, ALDH1A1 inh 1% and HTT aggregate 14µM*.
For Cc1ccc(S(=O)(=O)N2CCCC(c3nc(-c4ccc(C)o4)no3)C2)cc1 (configuration not stated) the results were HTT ATP protect 13%, CBFb-RUNX1 inh 6%, KDM4E inh -6%, HPGD block -23%, ALDH1A1 inh inconclusive and HTT aggregate -27%.
`O=C(NCc1ccccc1)C1COc2ccccc2O1` (configuration not stated) gave CBFb-RUNX1 inh 18%, KDM4E inh -5%, HPGD block 11µM*, ALDH1A1 inh -1% and HTT aggregate inconclusive.
`CC(=O)c1ccc(N2Cc3ccccc3/C2=N\C(=O)Nc2ccccc2)cc1` gave HTT ATP protect -4%[10 µM], CBFb-RUNX1 inh 3%, KDM4E inh 2%, HPGD block -7%, ALDH1A1 inh 15% and HTT aggregate 0%.
COC(=O)C(C)Sc1nc2c(c(=O)n1-c1ccccc1)SCC2 (configuration not stated) was read as HTT ATP protect -2%, CBFb-RUNX1 inh -15%, KDM4E inh -5%, HPGD block -8%, ALDH1A1 inh 3.2µM* and HTT aggregate 14%.

Screens as filed in PubChem.
